From PubChem BioAssay AID588343 (Broad Institute, 2011)
Hit rate of the full screen: of about 1,200 compounds, about 650 (54%) were called active. Roughly 5% stayed inconclusive and do not appear here.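 Rule for the calls: active = signal-lowering curve whose fitted half-maximal concentration is at or below ten times the top valid dose tested; inconclusive = flat curve with 30 to 70% inhibition, or poor fit; inactive = signal increase, flat within 30%, or potency beyond limit.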 The set was probably picked from earlier hits. Not all results are given here. Results with a measured potency or affinity are listed apart.

Test: EBV LMP1 TES2 canonical NF-kB signalling blockers – cell-based, HEK293, luciferase, cherry-pick, dose response (AID 588343);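 note: 0% = median of neutral control wells and -100% = MG132 positive control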
Conditions: HEK293 LMP1 TES2 NF-kB luciferase reporter, 16 h; series mostly up to 35 µM; activity change, negative = inhibition: at the top concentration

Activity change, negative = inhibition, inactive:
O=[N+]([O-])c1ccc(/C=N/Nc2cc(Cl)nc(-c3ccccc3)n2)cc1 42.9%, COC(=O)C1=C(C)N(c2cc(C)cc(C)c2)/C(=C/c2ccc(O)cc2)C1=O -5.12%, COC(=O)c1ccc(/C=C(/NC(=O)c2ccccc2)C(=O)N2CCOCC2)cc1 10.5%, CC[C@H]1OC(=O)[C@H](C)[C@@H](O[C@H]2C[C@@](C)(OC)[C@@H](O)[C@H](C)O2)[C@H](C)[C@@H](O[C@@H]2O[C@H](C)C[C@H](N(C)C)[C@H]2O)[C@](C)(O)C[C@@H](C)C(=NOCOCCOC)[C@H](C)[C@@H](O)[C@]1(C)O 0.266%, Cc1nnc(NC(=O)CSc2nnc(Cc3cccn3C)n2CCc2ccccc2)s1 3.74%, Cc1ccnc(SCCn2c(N3CCN(c4ccccc4)CC3)nc3c2c(=O)[nH]c(=O)n3C)n1 -12.6%, CSc1nc(N)nc(SCC(=O)C23CC4CC(CC(C4)C2)C3)c1C#N 20.8%, O=C(O)/C=C/c1ccc(Cn2ccnc2)cc1 -7.19%, Oc1[nH]c2ccccc2c1N=Nc1c(F)c(F)c(Cl)c(F)c1F 23.3%, CC(C(=O)N=Nc1c(O)[nH]c2ccccc12)n1cnc2ccccc2c1=O (stereo not drawn) -8.31%, O=C(CCc1ccccc1Cl)N1CCN(S(=O)(=O)c2ccccc2)CC1 -13.7%, COc1ccc(-c2cnc(NCc3cc4c(cc3[N+](=O)[O-])OCO4)n2C)cc1 -18.9%, COC(=O)C(NS(=O)(=O)c1ccc(N2CCCC2=O)cc1)c1ccccc1 (stereo not drawn) -4.56%, CC(C)c1nnc(NC(=O)c2ccc(N3C(=O)CCC3=O)cc2)s1 9.82%, Cn1nc(-c2ccc(N3CCOCC3)c(NS(=O)(=O)c3ccccc3)c2)c2ccccc2c1=O -2.5%, COc1ccc(OC)c2c1sc(=NC(=O)c1ccco1)n2C 6.54%, CCCCCC(=O)N1C[C@@H](O)[C@H](n2cc(C3CC3)nn2)C[C@@H]1c1ccc(C)cc1 6.25%, COc1ccc(S(=O)(=O)NC(CC(=O)NCc2ccco2)C(C)C)cc1 (stereo not drawn) -10.8%, COc1ccc(C(=O)CSc2nnc(Cc3ccccc3)o2)cc1 -7.07%, CCCc1cc(=O)[nH]c(SCC(=O)NC2CCCCC2)n1 0.752%, CN1C(=O)C(CC(=O)NC2CCCCC2)SC1=Nc1ccccc1 (stereo not drawn) 2.02%, CCOCCCn1cnc2c3cc(F)ccc3n(C)c2c1=O 13.7%, CCOC(=O)N1CCC(n2c(=S)[nH]c3ccccc3c2=O)CC1 9.29%, COc1cc(Cl)cc(C(c2c(C(=O)O)[nH]c3ccccc23)c2c(C(=O)O)[nH]c3ccccc23)c1O -3.69%, COc1ccc(CCNC(=O)CSc2ccsc2[N+](=O)[O-])cc1OC 1.89%, COc1ccc(CCNC(=O)CSC(=O)c2ccccc2)cc1OC 12.9%, O=C(c1noc2c1CCCC2)N1CCCCC1 10.1%, COc1cc(/C=C(\C#N)c2ccccn2)ccc1OCc1ccccc1Cl 2.29%, O=C(c1ccco1)N1CCN(S(=O)(=O)/C=C/c2ccccc2)CC1 -6.52%, CCOC(=O)c1ccc(NC(=O)CSc2nc(N3CCOCC3)nc(N3CCOCC3)n2)cc1 82.1%, CCN(CC(=O)Nc1ccc(NC(C)=O)cc1)C(=O)c1cccnc1Sc1ccc(C)c(C)c1 -7.7%, O=C(c1cccs1)N1CC=C(c2ccccc2)CC1 3.11%, COCCN1Cc2cccc(C(=O)N3CCN(c4cc(C)ccc4C)CC3)c2C1=O -8.16%, Cn1cc(S(=O)(=O)N2CCN(C(=O)c3ccco3)CC2)c(=O)n(C)c1=O 7.15%, CCOC(=O)c1ccc(NC(=S)N2CCSC2c2ccc(OC)cc2)cc1 (stereo not drawn) 6.65%, COC(=O)C1=C(C)NC(C)=C(C(=O)OCC(C)C)C1c1ccccc1[N+](=O)[O-] (stereo not drawn) 18.9%, O=C(O)C1CC(=O)N(c2ccc(Br)cc2)C1 (stereo not drawn) -4.39%, CCCC(C)NC(C)C(=O)NC1CCCC1 (stereo not drawn) -5.6%, CCCCCCNC(=O)O[C@]12C[C@@H](C(=O)OC)[C@@H](C(=O)OC)C[C@@]1(O)CN(S(=O)(=O)c1ccc(C)cc1)C2 -2.65%, Cc1nc(N)nc(SCc2ccc([N+](=O)[O-])cc2)c1N -1.43%, Brc1cccc(-c2cnco2)c1 10.1%, CC(C)NCC(O)COc1cccc2ccccc12 (stereo not drawn) -3.16%, Cc1ccc(NC(=S)NCc2cccs2)cc1 -5.01%, Cc1ccc(CCNC(=O)Cc2ccc(NC3=NC4CS(=O)(=O)CC4S3)cc2)cc1 (stereo not drawn) -1.43%, CCC(=O)OC1c2ccccc2C(=O)N1Cc1ccccc1 (stereo not drawn) -7.48%, CC1=CC(=NOC(=O)/C=C/c2ccccc2)C=C(C)C1=O 6.6%, O=C1CC(c2ccccc2)Oc2ccccc21 (stereo not drawn) 3.68%, COc1ccccc1C1(CC(=O)O)CCOC(C)(C)C1 (stereo not drawn) -4.13%, O=C(Cn1cc(CNC(=O)C2CCCCC2)nn1)Nc1cc(C(F)(F)F)ccc1Cl -8.87%, COC(=O)c1[nH]c2ccc(C)cc2c1NC(=O)NC1CCCCC1 23.4%, Cn1cc(CC(=O)NCCCN2CCCC2)c2ccccc21 6.09%, O=C(NCCCN1CCCCC1)c1ccc2c(c1)NC(=O)c1ccccc1S2 37.7%, CCCNC(=O)N1CCN(S(=O)(=O)c2ccc(C)c(C)c2)CC1 -10.3%, COc1ccc(S(=O)(=O)N2CCC(C(=O)NC3CC3)CC2)cc1OC -3.85%, O=C(O)c1ccc(-n2cncn2)c([N+](=O)[O-])c1 15%, O=S(=O)(N/N=C/c1ccccc1F)c1ccccc1 -3.49%, CCSc1nc2ccc(OC)cc2cc1C#N 10.6%, O=[N+]([O-])c1cc(/C=N\O)ccc1Oc1ccc(F)cc1 9.78%, CCOC(=O)c1sc2nc(C)nc(NCc3ccccc3)c2c1C 32.4%, Cn1c(=O)c2ncn(CC(=O)O)c2n(C)c1=O -11.1%, COc1ccc(C(Nc2ccccn2)c2oc(CO)cc(=O)c2O)cc1 (stereo not drawn) -2.04%, Cc1ccc2c(c1)N(CC(=O)N1CCCC1)C(=O)c1cccnc1O2 2.23%, O=C(NCc1ccccc1Cl)C1CCCN1S(=O)(=O)c1ccc(F)cc1 (stereo not drawn) -9.02%, COc1ccc(S(=O)(=O)N2CCN(CC(=O)Nc3ccc(C)c(F)c3)CC2)cc1 -3.25%, Cc1ccc(C2=C/C(=C\c3cccnc3)C(=O)O2)cc1 -11.9%, O=C1c2ccccc2C(Nc2cccnc2)N1Cc1ccccc1 (stereo not drawn) -7.37%, N=C1S/C(=C\c2ccccc2)C(=O)N1c1ccc(F)cc1 -6.59%, CC1S/C(=C(\C#N)C(=O)NCc2ccco2)N(Cc2ccco2)C1=O (stereo not drawn) -4.58%
